Laboratory results as given in PubChem BioAssay (Tox21).
Values joined by “and” are separate entries in the source; they are usually repeats but may differ in a detail not shown here. Identical values can stand only once. Results filed as inconclusive are left out. Entries that show only a call come without a potency. Active and inactive are the calls of the source. Calls come from the whole dose curve; as a rule, active = well fitted cell-killing curve with a large enough effect in the repeat runs; inconclusive = weak or mixed curves, or effect the other way; inactive = flat fitted curve, though single readings scatter.

Assay: qHTS assay to identify small molecule agonists of the sonic hedgehog signaling (Shh) pathway - cell viability counter screen (AID 1259366); note: nearly all actives have a fitted effect of over 50% in size
Conditions: NIH/3T3 Gli1-Luc viability, CellTiter-Fluor, 24 h; series mostly up to 92.4 µM
From the text: National Center for Advancing Translational Sciences [NCATS]
NIH Chemical Genomics Center [NCGC]
U.S. Environmental Protection Agency [EPA]
National Institutes of Environmental Health Sciences [NIEHS]
National Toxicology Program [NTP]
U.S. Food and Drug Administration [FDA]
The sonic hedgehog (Shh) pathway is essential for normal embryonic development. Dysregulation of the Shh pathway can cause severe developmental defects in organs. Therefore chemicals that interfere with the pathway are potential developmental toxicants. A cell line designated 3T3Gli1-Luc (DMB/OARSA/CFSAN/FDA, Laurel, MD), a NIH/3T3 derived clone containing stably integrated Gli1-Luc reporter is used to detect chemical interference of the Shh pathway, by changes in the expression of the firefly Luc gene under the control of the Gli1 transcriptional response element. This cell line was used to screen Tox21 libraries for identifying and prioritizing the potential developmental toxicants that interfere Shh pathway. The cytotoxicity of the compounds was tested in parallel by measuring the cell viability using CellTiter-Fluor assay system (Promega, Madison, WI) in the same wells.
Tox21 Assay Protocol Summary:
3T3 Gli1-Luc cells were dispensed at 2,000 per well in 5uL of culture medium into white solid bottom 1536-well plates (Greiner Bio-One, Monroe, NC) using a Multidrop Combi (Thermo Scientific, Waltham, MA) dispenser. The assay plates were incubated at 37 C and 5% CO2 for 4hr, and then 23nL of compounds dissolved in DMSO and positive control were transferred using a Pintool station (Wako, San Diego, CA). The assay plates were incubated at 37C and 5% CO2 for 24hr. For viability read, after 23hr of compound treatment, 1uL of CellTiter-Fluor reagent (Promega Corporation, Madison, WI) was added to each well of the assay plates using Flying Reagent Dispenser (FRD, Aurora Discovery, San Diego, CA) and incubated the assay plates at 37C for 1hr. The fluorescence signal was quantified using a ViewLux plate reader (Perkin Elmer, Shelton, CT).
Potency is the fitted concentration of half-maximal effect.

Compound	Potency
O=[N+]([O-])c1cc(C(F)(F)F)c(Cl)c([N+](=O)[O-])c1Nc1ncc(C(F)(F)F)cc1Cl	4.33 µM (active)
C1=CCC=C1	inactive
C#CC1(O)CCCCC1	inactive
CCCCN(CCCC)C(=S)S	inactive
COc1c2c(cc3c1OCO3)CCN(C)C2	inactive
Clc1ccc(C(c2ccc(Cl)cc2)C(Cl)Cl)cc1	inactive
CC#C[C@]1(O)CC[C@H]2[C@@H]3C[C@H](C)C4=CC(=O)CC[C@]4(C)[C@H]3CC[C@@]21C	inactive
C[C@]12C/C(=C/O)C(=O)C[C@@H]1CC[C@@H]1[C@@H]2CC[C@@]2(C)[C@H]1CC[C@]2(C)O	55 µM (active) and 21.1 µM (active)
CO/N=C(\C(=O)OC)c1ccccc1CO/N=C(\C)c1cccc(C(F)(F)F)c1	inactive
OCC(Br)CBr (stereo not given)	inactive
CCC(C)Nc1c([N+](=O)[O-])cc(C(C)(C)C)cc1[N+](=O)[O-] (stereo not given)	inactive
CC1(C)[C@H](/C=C2\CCSC2=O)[C@@H]1C(=O)OCc1coc(Cc2ccccc2)c1	inactive
COP(=S)(NC(C)C)Oc1ccc(C)cc1[N+](=O)[O-] (stereo not given)	inactive
Nc1ccccc1-c1ccccc1	inactive
COC(=O)C(C)N(C(=O)c1ccco1)c1c(C)cccc1C (stereo not given)	inactive
O=C(N[C@@H]1N=C(c2ccccc2F)c2cccc3c2N(CC3)C1=O)c1cc2ccccc2[nH]1	inactive
CC(C)C(Br)C(=O)NC(N)=O (stereo not given)	inactive
C=C(C)C(=O)[O][Sn]([CH2]CCC)([CH2]CCC)[CH2]CCC	0.172 µM (active)
CC[N+]1(CC)CCC(OC(=O)C(O)(c2ccccc2)c2ccccc2)C1 (stereo not given)	inactive
CC(=O)[O][Sn]([c]1ccccc1)([c]1ccccc1)[c]1ccccc1	0.0545 µM (active)

Compound	Potency
CC1CN1 (stereo not given)	inactive
CC1(C)C(C=C(Cl)Cl)C1C(=O)OC(C#N)c1ccc(F)c(Oc2ccccc2)c1 (stereo not given)	inactive
CCN(CC)C(=O)N[C@@H]1C=C2c3cccc4[nH]cc(c34)C[C@@H]2N(C)C1	inactive
C[C@@H]1CC2=CC(=O)CC[C@@H]2[C@H]2CC[C@@]3(C)[C@@H](CC[C@]3(C)O)[C@@H]21	inactive
Cc1ccc([N+](=O)[O-])[c]2c1[O][Hg]2	2.66 µM (active)
ClSC(Cl)(Cl)Cl	inactive
CCCCc1ccccc1	inactive
CN=C=O	inactive
Oc1cccc(Cl)c1Cl	inactive
CN/C(=N\[N+](=O)[O-])NCc1cnc(Cl)s1	inactive
S=C=Nc1ccccc1	inactive
Nc1c(Cl)c(Cl)c(Cl)c(Cl)c1Cl	inactive
CN1[C@@H]2CC[C@H]1CC(O)C2 (stereo not given in full)	inactive
CC(=O)C(Cl)C(=O)N(C)C (stereo not given)	inactive
CC(C)=CC1C(C(=O)OC(C#N)c2cccc(Oc3ccccc3)c2)C1(C)C (stereo not given)	inactive
CNC(=O)/C=C(\C)OP(=O)(OC)OC	inactive
[O-][Cl+3]([O-])([O-])O	inactive
CC(C)N(C(=O)SC/C(Cl)=C/Cl)C(C)C	inactive
CNN	inactive
Clc1ccc(C2(Cn3cncn3)OCCO2)c(Cl)c1	inactive
